Data on seven compounds can be found in PubChem BioAssay (NCI).

Assay in all cases: NCI-60 one-dose screen, 48 h (100 = growth as untreated, 0 = no growth, -100 = all killed)
Holding throughout (details): 10 µM unless noted

Assay [1] concerns HCT-15 colon.
Assay [2] has as its system HT29 colon.
For assay [3], the system named is SNB-75 CNS.
For assay [4], the system named is SNB-19 CNS.
For assay [5], the system named is U251 CNS.
In assay [6] the test system is PC-3 prostate.
For assay [7], the system named is SK-MEL-5 melanoma.
Assay [8] concerns UACC-62 melanoma.
In assay [9] the test system is LOX IMVI melanoma.
Assay [10] concerns SK-MEL-28 melanoma.
For assay [11], the system named is SK-MEL-2 melanoma.
For assay [12], the system named is EKVX NSCLC.
Assay [13] relates to SN12C renal.
Assay [14] concerns UO-31 renal.
In assay [15] the test system is TK-10 renal.
For assay [16], the system named is ACHN renal.
For assay [17], the system named is CAKI-1 renal.
Assay [18] deals with CCRF-CEM leukemia.
For assay [19], the system named is MOLT-4 leukemia.

About 83,000 compounds went through this panel and 20% of them were active in at least one assay; those are over-represented in the sample as a whole.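 Interpretation: 100, growth as untreated; towards 0, rising growth inhibition; 0, no net growth; 0 to -100, cell death. Compounds scoring below 10 were considered active.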 Values without a mark were called inactive. Active and inactive are the calls of the source.

For `O=C(c1nc2ccccc2[nH]1)C1C(c2ccc(Cl)cc2)C2CC3CCCC[C@H]3N2[C@@]12C(=O)Nc1cc(Cl)ccc12` (stereo partly drawn), the growth is 30.2% in [1]; 26% in [2]; 34.4% in assay [3]; 59% in assay [4]; 49.3% in assay [5]; 31.9% in assay [6]. The growth in assay [7] is 50.1%; in assay [8] it was 59.3%; in [9], 35%; in assay [10], 72%; in assay [11], 66.7%; in assay [12], 34.5%. In addition, the growth in assay [13] is 48%; in [14], 20.1%; in assay [15], 46.4%; in [16], 40.5%; in assay [17], 20.6%; in assay [18], 30.2%. The growth in [19] was 7.41% (active).
With `O=C1c2cccc3c(-c4ccc5c(c4)ncn5C4CCCCC4)ccc(c23)C(=O)N1c1nc2ccccc2s1`, the growth in [1] is 59.5%; in assay [2] it was 84%; in assay [3], 75.2%; in [4], 94.6%; in assay [5], 86.9%; in [6] it was 73.2%. Besides, the growth in assay [7] was 74.6%; in assay [8], 73%; in assay [9] it was 84.8%; in assay [10] it was 96.6%; in assay [11] it was 81.4%; in assay [12], 76.4%. In addition, the growth in assay [13] is 83.7%; in [14], 56.3%; in [15], 99.6%; in [16] it was 84.7%; in assay [17] it was 72.8%; in assay [18], 83%. In assay [19], the growth was 81.1%.
On to `COc1cccc(/C=N/NC(=O)c2cnn3c2NC(c2ccccc2)C3)c1Oc1ccccc1` (stereo not drawn), for which the growth in [1] was 49.8%; in assay [2] it was 41.5%; in [3] it was 60.8%; in [4], 75.4%; in assay [5], 83.9%; in assay [6], 72.3%. Further, the growth in [7] was 73%; in assay [8], 62.3%; in [9], 84.5%; in assay [10], 79.1%; in assay [11], 66.2%; in [12] it was 93.7%. Besides, the growth was 104% in assay [13]; 77.4% in assay [14]; 94.3% in assay [15]; 87% in assay [16]; 78.2% in [17]; 79.4% in [18]. The growth in [19] was 75.2%.
For the compound `C=C(C)[C@@H]1CC[C@]2(C(=O)N3CCN(C)CC3)CC[C@]3(C)[C@H](CC[C@@H]4[C@@]5(C)C/C(=C/c6cccnc6)C(=O)C(C)(C)[C@@H]5CC[C@]43C)[C@@H]12`, the growth in [1] was 44.5%; in [2] it was 20.9%; in [3], 79.7%; in [4], 68.7%; in assay [5], 52.3%; in assay [6], 18.6%. For the same compound, the growth in assay [7] is 68.6%; in assay [8], 81.4%; in assay [9], 78.7%; in assay [10], 83.1%; in [11], 82.8%; in [12], 83.8%. The growth in [13] was 57.6%; in assay [14] it was 57.2%; in [15], 101%; in assay [16], 71.7%; in [17], 79.8%; in [18], 28.9%. For the same compound, the growth in assay [19] is 14.9%.
In the case of `COc1cc2oc(-c3cccc(C(=O)Nc4ccc(Cl)cc4)c3)cc(=O)c2c(O)c1OC`, the growth in [1] was 70.2%; in assay [2] it was 66.2%; in assay [3] it was 24.4%; in [4], 28.4%; in [5] it was 23%; in assay [6], 55.1%. The growth in [7] is 58.7%; in assay [8], 42.7%; in assay [9], 69.8%; in [10], 67.8%; in [11], 83.1%; in assay [12], 77.2%. The growth in assay [13] was 41.5%; in [14] it was 47%; in assay [15], 75.5%; in [16], 33.4%; in [17], 55%; in assay [18] it was 75.6%. Further, the growth in assay [19] was 74.1%.
For the compound `N#Cc1cc(-c2nc3ccccc3s2)c(=O)n(NS(=O)(=O)c2ccccc2)c1N`, the growth in assay [1] was 108%; in assay [2] it was 107%; in assay [3], 73.1%; in [4], 103%; in assay [5], 102%; in [6], 102%. Besides, the growth is 101% in assay [7]; 97.1% in assay [8]; 99.4% in assay [9]; 121% in assay [10]; 104% in assay [11]; 101% in assay [12]. The growth in [13] was 99.9%; in assay [14], 72.7%; in [15] it was 137%; in [16], 99.5%; in assay [17], 81.8%; in [18], 105%. Further, in assay [19], the growth was 107%.
On to `CCOC(=O)c1cc(C(=O)c2ccc(OC)c(OC)c2)n2ccc(/C=C/c3cc[n+](CC(=O)c4ccc(OC)c(OC)c4)cc3)cc12`, for which the growth in assay [1] was 104%; in assay [2], 95.5%; in [3] it was 79.4%; in assay [4], 90.6%; in assay [5], 95.5%; in assay [6] it was 92.8%. The growth in assay [7] is 98%; in [8], 96.6%; in assay [9], 87.7%; in assay [10] it was 104%; in [11], 112%; in assay [12] it was 99.6%. In addition, the growth in assay [13] was 86.8%; in assay [14], 82.7%; in [15] it was 113%; in assay [16], 96.3%; in [17], 96.2%; in assay [18], 85.7%. Besides, in [19], the growth is 93.7%.
